This passage reports z-score results from PubChem BioAssay.

Molecules are shown by their SMILES. The source made the active and inactive calls.
Also: test concentration not given here.

The first test can be described thus: basal HepG2 mitochondrial membrane potential changes, profiling panel, cell-based, JC-1 fluorescence, 24 h, 100 nL compound (AID 1167). Particulars: higher = more signal.
`CCOC(=O)[C@H](Cc1ccccc1)NC(=O)CCC1CC(OC(=O)NCc2ccc3c(c2)OCO3)CC2(CCCC(COC(=O)NCC(c3ccccc3)c3ccccc3)O2)O1` (stereo partly drawn) returned a z-score of 1.37. Take `COCCCNC(=O)[C@@]1(C)c2ccccc2C(=O)N(Cc2ccc(OC(F)(F)F)cc2)[C@H]1c1ccc(CO)cc1`: the z-score worked out at 2.4. `CC(=O)O[C@H]1C2=C(C(=O)[C@@H]3O[C@@H]31)[C@H]1C(C)O[C@@H]2[C@@]23C(=O)[C@@H]4O[C@@H]4[C@@H](O)C2=CO[C@H](C)[C@@H]13` (stereo partly drawn): the z-score was -1.92.

Turning to `COCCOC(=O)N1C(=O)[C@@]2(c3cc(C#CCNC(N)=O)ccc31)[C@H](c1ccc(O)cc1)N1[C@H](c3ccccc3)[C@H](c3ccccc3)OC(=O)[C@H]1[C@@H]2C(=O)N1CCCCCCC1`, the z-score is -1.85. The molecule `CC(=O)OC[C@H]1O[C@H](CCON=C(C)CCC(=O)OC[C@H]2O[C@H](C#Cc3ccccc3)C=C[C@@H]2Oc2ccc(C)cc2)C=C[C@@H]1OC(C)=O` had a z-score of -0.797. Turning to `O=C1[C@H]2[C@H]3[C@H](O)[C@H](O)CC(=NOC[C@@H](O)COCc4ccco4)[C@H]3CC[C@H]2C(=O)N1c1cccc(Oc2ccccc2)c1`, the z-score is 0.526. With `CC(C)(C)N1C(=O)[C@H]2[C@H]3[C@H](O)[C@H](O)CC(=NO[C@@H]4O[C@H](CO)[C@@H](O)[C@H](O)[C@H]4O)[C@@H]3CC[C@H]2C1=O`, the z-score is -2.11.

The next test is described as follows: basal 3T3-L1 adipocyte mitochondrial potential changes, profiling panel, cell-based, JC-1 fluorescence, 3T3-L1 adipocytes, 24 h, 100 nL compound (AID 1168). Particulars: JC-1 mitochondrial fluorescence, higher = more signal, called active from +8 up or from −8 down.
Consider `CO[C@H]1COC(=O)[C@@H]2CCCN2C(=O)CC=C[C@@H](C)[C@H](OC)COC(=O)CC=C[C@@H]1C`, for which the z-score was 0.252 (inactive).

Regarding `CC(C)CON=C1C[C@@H](O)[C@@H](O)[C@@H]2[C@@H]3C(=O)N([C@@H](C)c4ccccc4)C(=O)[C@@H]3CC[C@H]12`, the z-score was 0.341 (inactive). On the same count and under the same terms, for `O=C1[C@H]2[C@H]3[C@H](O)[C@H](O)CC(=NOC[C@@H](O)COCc4ccco4)[C@@H]3CC[C@H]2C(=O)N1c1ccc(F)cc1F` the value was -0.116 (inactive); for `CO[C@@H]1COC(=O)CCC[C@@H](C)[C@H](OC)COC(=O)CCC[C@H]1C`, -0.996 (inactive). Turning to `C=CC[C@@H]1C=C[C@H](ON=C[C@@H](OC)[C@H](C)C=CCC(=O)OC)[C@@H](CO)O1`, the z-score was -0.862 (inactive). In the case of `CCCC[C@@H](O)C1=C(C)C[C@H]2C(=O)N(Cc3ccccc3)C(=O)[C@H]2[C@H]1CO`, the z-score was 0.164 (inactive). For `CC(CCN1CCc2nc(-c3ccccc3)c(-c3ccccc3)cc2C1)=NO[C@H](C)c1cn([C@@H]2COC[C@H]2O)nn1`, the z-score was -0.673 (inactive). As for `CC(C)[C@H](NC(=O)OC(C)(C)C)[C@@H](O)CC(=O)OC(C)(C)C`, the z-score is -0.689 (inactive).

With `CCOC(=O)C[C@H]1[C@H](OC(=O)c2ccc(C(=O)c3ccccc3)cc2)[C@@H](NC(=O)c2ccc(-c3ccccc3)cc2)c2cc(OCCCO)ccc2N1C(=O)c1ccc2ccccc2n1`, the z-score was 1.98 (inactive).

Regarding `CCCNC(=O)OC[C@H]1O[C@H](CCON=C[C@@H](OC)[C@H](C)C=CCC(=O)OC)C=C[C@@H]1Oc1ccc(OC)cc1`, the z-score is -0.277 (inactive). With `CCOC(=O)CCN1C(=O)[C@H]2[C@H]3[C@H](O)[C@H](O)CC(=NNC(=O)OCc4ccc(OC)cc4)[C@@H]3CC[C@H]2C1=O`, the z-score is -0.0296 (inactive). `COc1ccc(O[C@H]2C=C[C@@H](c3ccccc3)O[C@@H]2COC(=O)CCC(C)=NOC[C@@H](C)[C@H](OCc2ccccc2)C(C)C)cc1`: the z-score was -1.61 (inactive).

For the molecule `O=C1[C@H]2[C@H]3[C@H](O)[C@H](O)CC(=NOCc4ccccc4)[C@H]3CC[C@H]2C(=O)N1C[C@@H]1CCCO1`, the z-score was -1.13 (inactive). Regarding `O=C1O[C@@H](c2ccccc2)[C@@H](c2ccccc2)N2[C@@H](c3ccc(OCCO)cc3)[C@]3(C(=O)Nc4ccc(C#CCCO)cc43)[C@@H](C(=O)N3CCCCCCC3)[C@H]12`, the z-score was -0.564 (inactive). Consider `CCCCc1nc2c(c3c1C[C@H](C)OC3)CN(CCC(C)C)CC2`, for which the z-score is -0.836 (inactive). Still for that read-out and setting: for `O=C1C2=CC[C@H]3C(=O)N(Cc4ccc5c(c4)OCO5)C(=O)[C@H]3[C@H]2[C@H](O)[C@@H]2O[C@H]12` the value was 0.00654 (inactive); for `O=C1CCCC=C1C(O)CCOCc1ccccc1` (stereo not drawn), 0.0503 (inactive); for `COCCCNC(=O)[C@]1(CCC(=O)OC(C)(C)C)N=C(c2ccc(OCCCO)cc2)O[C@@H]1c1ccccc1N=[N+]=[N-]`, 3.61 (inactive). In the case of `COC(=O)[C@@H]1CCCN1C(=O)[C@@H](C)CO`, the z-score was 0.514 (inactive).

`COc1ccc([Si](C)(C)[C@H]2[C@H](CCO)O[C@@]3(C(=O)N(Cc4cccc(NC(=O)[C@H](C)O)c4)c4ccccc43)[C@@H]2C)cc1`: the z-score was 1.46 (inactive). The same measure, in the same setting: the value for `CCOC(=O)CCN1C(=O)[C@H]2[C@H]3[C@H](O)[C@H](O)CC(=NOC[C@@H](O)COCc4ccco4)[C@@H]3CC[C@H]2C1=O` was -0.125 (inactive); that for `CC(CCN1CCCCc2nc(C)c(C)cc21)=NOC(C)CN1CCCCc2nc(C)c(C)cc21` (stereo not drawn) was -1.2 (inactive). As for `COCCOC(=O)N1C(=O)[C@@]2(c3cc(C#CC4(O)CCCCCC4)ccc31)[C@H](c1ccc(OCCO)cc1)N1[C@H](c3ccccc3)[C@H](c3ccccc3)OC(=O)[C@H]1[C@@H]2C(=O)NC[C@H](O)c1ccccc1`, the z-score was 0.0493 (inactive). As to `CC(C)NC(=O)[C@@]1(C)c2ccccc2C(=O)N(Cc2cc(F)cc(C(F)(F)F)c2)[C@H]1c1ccc(CO)cc1`, the z-score was -0.327 (inactive). Still for that read-out and setting: for `O=C1[C@H]2[C@H]3[C@H](O)[C@H](O)CC(=NO[C@@H]4O[C@H](CO)[C@@H](O)[C@H](O)[C@H]4O)[C@H]3CC[C@H]2C(=O)N1Cc1ccc2c(c1)OCO2` the value was 0.48 (inactive); for `O=C1[C@H]2[C@H]3[C@H](O)[C@H](O)CC(=NOCc4ccccc4)[C@H]3CC[C@H]2C(=O)N1c1cccc(Oc2ccccc2)c1`, 0.394 (inactive).

`C[C@H](c1ccccc1)N1C(=O)[C@H]2[C@@H]3C(=CC[C@H]2C1=O)C(=O)[C@H]1O[C@H]1[C@H]3O`: the z-score was 1.02 (inactive). Consider `Cc1cc2c(nc1C)CCCN2CC(C)ON=C1[C@H]2CCn3c(=O)n(-c4ccccc4)c(=O)n3[C@H]2[C@H](O)[C@@H]2O[C@H]12` (stereo partly drawn), for which the z-score was -1.38 (inactive). For `C#CCCCON=C1C[C@@H](O)[C@@H](O)[C@@H]2[C@@H]3C(=O)N([C@@H](C)c4ccccc4)C(=O)[C@@H]3CC[C@H]12`, the z-score is 0.114 (inactive). `CCOC(=O)[C@H](Cc1ccccc1)NC(=O)CCC1CC(OC(=O)NCc2ccc3c(c2)OCO3)CC2(CCCC(COC(=O)NCC(c3ccccc3)c3ccccc3)O2)O1` (stereo partly drawn): the z-score was -0.717 (inactive). For the molecule `COCCCNC(=O)[C@@]1(C)c2ccccc2C(=O)N(Cc2ccc(OC(F)(F)F)cc2)[C@H]1c1ccc(CO)cc1`, the z-score was 0.582 (inactive). Regarding `CC(=O)O[C@H]1C2=C(C(=O)[C@@H]3O[C@@H]31)[C@H]1C(C)O[C@@H]2[C@@]23C(=O)[C@@H]4O[C@@H]4[C@@H](O)C2=CO[C@H](C)[C@@H]13` (stereo partly drawn), the z-score is -0.78 (inactive).

For `COCCOC(=O)N1C(=O)[C@@]2(c3cc(C#CCNC(N)=O)ccc31)[C@H](c1ccc(O)cc1)N1[C@H](c3ccccc3)[C@H](c3ccccc3)OC(=O)[C@H]1[C@@H]2C(=O)N1CCCCCCC1`, the z-score is -0.731 (inactive). On the same count and under the same terms, for `CC(=O)OC[C@H]1O[C@H](CCON=C(C)CCC(=O)OC[C@H]2O[C@H](C#Cc3ccccc3)C=C[C@@H]2Oc2ccc(C)cc2)C=C[C@@H]1OC(C)=O` the value was -0.942 (inactive); for `O=C1[C@H]2[C@H]3[C@H](O)[C@H](O)CC(=NOC[C@@H](O)COCc4ccco4)[C@H]3CC[C@H]2C(=O)N1c1cccc(Oc2ccccc2)c1`, 0.994 (inactive); for `CC(C)(C)N1C(=O)[C@H]2[C@H]3[C@H](O)[C@H](O)CC(=NO[C@@H]4O[C@H](CO)[C@@H](O)[C@H](O)[C@H]4O)[C@@H]3CC[C@H]2C1=O`, -0.404 (inactive).
